Assay outcomes as filed in PubChem BioAssay.
Most compounds without a hit are left out; they make up all but 3.5% or so of the library.
TEAD-YAP inh: TEAD-YAP interaction inhibition, primary screen, TEAD-YAP interaction inhibitor project, luminescence, HEK-TIYL cells; inhibition, % at 9.12 µM; TEAD-Gal4/YAP UAS-luciferase luminescence; hit rate 1.4% among 640,000; in the data active = inhibition above about 32%;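 note: 0% = median of test compound wells and 100% = reference inhibitor wells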
FBW7 act: FBW7 E3 ligase activators, primary screen, biochemical, AlphaScreen, human; F-box/WD repeat-containing protein 7 (Homo sapiens), Q969H0; AlphaScreen FBW7–phospho-cyclin E peptide binding, activator screen; normalized activity (activation), % at 26.1 µM; hit rate 0.13% among 650,000; AID 1259310, 2017; in the data active = normalized activity above about 1.9%;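 note: purified mutant Fbw7 with reduced substrate affinity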
GPR151 activ: activators of human GPR151, primary screen, cell-based, PathHunter beta-arrestin, luminescence. G-protein coupled receptor 151 (Homo sapiens), Q8TDV0. activation, % at 11.2 µM. hit rate 1% among 650,000. AID 1508602, 2020. PathHunter beta-arrestin GPR151 cells; in the data active = activation above about 4.9%;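 note: 0% = median of compound wells and 100% = cells with positive control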
MITF inh: MITF inhibitors, primary screen, biochemical, AlphaScreen, human; Microphthalmia-associated transcription factor (Homo sapiens), O75030; AlphaScreen MITF homodimerization, bead proximity signal; inhibition, % at 2.6 µM; hit rate 0.91% among 650,000; AID 1259374, 2018; in the data active = inhibition above about 50%;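 note: 0% = vehicle wells with protein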
GPR151 confirm: GPR151 activators, triplicate retest, confirmation, cell-based, PathHunter beta-arrestin, luminescence; 6,700 tested, under 10 active; shares compounds with GPR151 activ; activation, % at 11.2 µM; GPR151 PathHunter beta-arrestin cells, 90 min; % of EA-reagent control over plate median;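 active = mean percent activation across replicates above the confirmation screen cutoff of 4.91%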
GPR119 ag: GPR119 activators in beta-arrestin cells, counter-screen for GPR151 activator project, cell-based, PathHunter beta-arrestin, luminescence, triplicate | shares compounds with GPR151 activ | 90 min; 0 = compound-well median, 100 = enzyme-acceptor control | activation, % at 11.2 µM | hit rate 0.3% among 6,700;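 active = mean percent activation in the counterscreen above 29.09%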;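 note: counterscreen on off-target GPR119 to flag nonselective hits from the GPR151 activator screen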
Target sequence (Q8TDV5 whole entry, looked up): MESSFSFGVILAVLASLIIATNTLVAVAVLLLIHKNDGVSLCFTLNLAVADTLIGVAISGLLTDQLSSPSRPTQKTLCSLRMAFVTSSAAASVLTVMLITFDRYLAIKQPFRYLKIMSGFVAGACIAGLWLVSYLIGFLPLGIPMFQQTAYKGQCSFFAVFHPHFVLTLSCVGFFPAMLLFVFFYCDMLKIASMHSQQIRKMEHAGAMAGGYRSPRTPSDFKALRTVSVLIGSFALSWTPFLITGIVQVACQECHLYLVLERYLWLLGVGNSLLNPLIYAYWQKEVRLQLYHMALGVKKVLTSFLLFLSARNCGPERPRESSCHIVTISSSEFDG
Starred values were filed as active, the others as inactive; x = not tested or not shown.

SMILES	TEAD-YAP inh	FBW7 act	GPR151 activ	MITF inh	GPR151 confirm	GPR119 ag
O=C(CCc1nnc(C2(c3ccc(Cl)cc3)CCC2)o1)NCc1cccnc1	-1.4	0.0	4.9*	4.1	-0.7	-9.3
O=C(COc1ccc(F)cc1)Nc1cccc(C(=O)O)c1	-10.3	0.2	6.5*	6.2	0.9	18.1
CCC(=O)Nc1nc(-c2cccc(Br)c2)cs1	-34.7	-0.1	0.1	-17.8	x	x
O=C(CCC(=O)Nc1ccc(Cl)cc1)Nc1ccc(Cl)cc1	1.1	-0.3	-0.7	-8.8	x	x
Clc1cnc2nc(-c3cccnc3)[nH]c2c1	-49.8	-0.4	-0.7	8.8	x	x
CC(=O)c1cccc(N2C(=O)C3C(C2=O)C2(C)c4ccccc4C3(C)c3ccccc32)c1 (stereo not given)	-3.8	-0.2	0.5	3.2	x	x
CC(C)OCCCNC(=O)C(=O)NC(C)c1ccccc1 (stereo not given)	8.9	0.0	5.3*	-4.3	0.7	13.4
O=C(Cn1nnc2ccccc21)Nc1nc(-c2ccc3c(c2)CCN3C(=O)C2CC2)cs1	-6.4	0.3	-0.5	9.9	x	x
Cn1c(-c2cccc([N+](=O)[O-])c2)cnc1NCc1cccc([N+](=O)[O-])c1	7.5	-0.3	-1.0	37.6	x	x
O=C(CN1C(=O)C2C3CCC(C3)C2C1=O)Nc1ccc(-n2cnnn2)cc1 (stereo not given)	1.2	-0.2	5.1*	4.5	0.8	6.2
O=C(Oc1cccc(NC(=O)c2ccco2)c1)c1ccc(F)c(S(=O)(=O)N2CCOCC2)c1	2.2	0.1	0.2	-14.2	x	x
C=CCn1c(=O)c2c(nc3n(-c4cccc(Cl)c4)c(C)c(C)n23)n(C)c1=O	-4.6	0.0	6.3*	-0.7	-1.2	-2.6
S=C(NCCN1CCOCC1)Nc1cccc2ccccc12	-2.7	-0.2	5.3*	2.3	-0.1	-10.3
CCC(C)(C)n1nnnc1CN1CCCC(C)C1 (stereo not given)	-5.4	0.1	-0.1	9.9	x	x
CCOC(=O)CCN(Cc1ccccc1F)S(=O)(=O)c1ccc(C)cc1	-1.5	0.2	4.9*	-0.1	-1.6	-18.1
COc1ccc(NCc2ccc(C(=O)O)o2)cc1	-3.1	0.0	-0.9	28.0	x	x
CC(C)C[C@H](O)C(=O)N1CCN(c2ccc3[nH]ncc3c2)CC1	-8.2	-0.4	5.0*	8.4	0.5	12.9
CCOc1ccc(CN2CCN(Cc3cn[nH]c3-c3ccccc3)CC2CCO)cc1 (stereo not given)	-4.3	-0.1	1.4	-12.3	x	x
c1ccc(COC2CCCN(Cc3nc(-c4ccc5c(c4)OCO5)no3)C2)nc1 (stereo not given)	-14.1	-0.1	16.1*	4.5	0.5	2.9
CCOC(=O)C1=CN(Cc2ccc(Cl)cc2)C=C(C(=O)OCC)C1c1ccc(OCc2ccccc2)cc1	-3.6	0.1	0.8	-20.1	x	x
Cc1ccc(C(=O)NC(=S)NNc2nc3ccccc3[nH]2)cc1	-5.1	0.1	5.3*	14.7	1.6	7.7
CCN(CC)C(=O)Cn1cnc2sc(C(=O)N3CCCC3)c(C)c2c1=O	-6.6	-0.2	2.6	-4.7	x	x
COc1cccc(CN(C)CCN(C)C)c1O	0.6	0.1	-1.9	-0.6	x	x
Cc1cc(-c2nc3cc(Cl)ccc3c(=O)o2)ccc1[N+](=O)[O-]	-3.5	0.1	6.3*	-4.0	-0.2	3.1
CCN1C(=O)c2ccc(C(=O)Nc3cc(C(=O)O)cc(C(=O)O)c3)cc2C1=O	4.1	0.0	1.6	0.8	x	x
SMILES	TEAD-YAP inh	FBW7 act	GPR151 activ	MITF inh	GPR151 confirm	GPR119 ag
COc1ccc(OC)c(Cc2nnc(CCC(=O)NCc3nc4ccccc4s3)o2)c1	-8.6	0.1	6.3*	-6.2	1.4	12.4
CC(=O)Nc1cnn(-c2ccc(C(=O)NC(C)Cc3ccccn3)cc2)c1 (stereo not given)	-4.0	-0.1	-0.9	3.0	x	x
COc1ccc(C(=O)NC2CC2)cc1OC1CCN(C2CCC2)CC1	-14.9	0.0	7.0*	6.5	0.5	0.7
Cn1nnnc1SCc1nnc(-c2cccs2)o1	-20.6	0.1	7.6*	2.3	0.7	14.1
CCc1nn(CC(=O)OC(C)C)c(=O)c2cc3oc(C)cc3n12	-18.6	0.0	5.4*	6.6	-0.6	-6.0
CCCC(=O)ON1C(=O)c2cccc3cccc(c23)C1=O	-3.3	0.1	5.5*	19.5	0.3	13.8
O=C(Nc1nc2ccccc2s1)c1ccc(NC(=O)C23CC4CC(CC(C4)C2)C3)cc1	-6.4	0.3	1.0	14.8	x	x
Cc1ccc(S(=O)(=O)Nc2cccc(N(C)S(C)(=O)=O)c2)cc1	-3.5	-0.3	1.6	-11.8	x	x
CC(C)CCN1C(=O)C(C)(C)COc2cc(NC(=O)c3ccc4c(c3)OCO4)ccc21	-9.8	0.0	5.6*	8.8	2.9	1.6
Cc1cccc(NC(=O)c2ccc(N3C(=O)C4C5C=CC(C6CC56)C4C3=O)cc2)c1 (stereo not given)	-9.3	0.0	-1.1	-12.4	x	x
OCCC1CN(C/C=C/c2ccc(F)cc2)CCN1C1CCCCC1 (stereo not given)	-5.2	0.0	1.5	-3.0	x	x
CCOC(=O)C1=C(C)N=c2s/c(=C\c3ccc(Br)o3)c(=O)n2C1c1cccs1 (stereo not given)	6.3	-0.1	4.9*	2.3	-1.0	0.5
COc1ccc(C(=O)N2CCN(Cc3cccc(F)c3)CC2)cc1	-11.4	0.1	-0.7	45.7	x	x
COc1ccc(CNC(=O)C2CCN(C(=O)c3ccc(Br)cc3)CC2)cc1	1.8	0.3	6.4*	1.7	-0.1	5.2
Cc1ccncc1-c1ncn(-c2ccc(Nc3nccc(-c4cc(F)cc(N5CCOCC5)c4)n3)cc2)n1	8.2	0.0	-0.6	-1.8	x	x
CC/C(=N/NC(=O)COc1ccc(C)cc1[N+](=O)[O-])c1ccccc1	-10.5	0.0	-0.8	-2.8	x	x
COC(=O)c1[nH]ncc1Br	2.7	0.0	6.1*	7.9	-0.2	-13.8
O=C(CCCCn1c(=O)c2ccccc2n(Cc2ccc(F)cc2Cl)c1=O)NCc1cccs1	-6.1	-0.1	-0.8	-7.3	x	x
CCCCCCCNC(=O)COc1ccc2c(c1)C(=O)CC(C)(C)O2	2.6	0.1	1.0	-11.9	x	x
CC(C)N(C)Cc1nnnn1CC(=O)NC1(c2ccccc2)CC1	-0.7	0.5	8.3*	10.4	0.2	2.9
Cc1ccc(C)c(NCc2nnc3n2CCCCC3)c1	0.3	0.4	0.7	13.8	x	x
Cc1nc2c(C(=O)NC3CCCCC3)cnn2c(C)c1Cc1ccc(F)cc1	-10.2	-0.2	5.0*	-1.5	-0.5	-9.1
c1ccc(-n2ncc3c(Nc4cccc5c4CCCC5)ncnc32)cc1	-1.3	-0.1	3.9	4.6	x	x
CC(=O)Nc1cccc(-c2cc(=O)c3ccccc3o2)c1O	-47.2	0.0	-1.6	-5.2	x	x
